# Source: PubChem BioAssay
# This excerpt belongs to a sample that is enriched for hits.
# Shiga toxin inh: blocks Shiga toxin action in Vero cells; actives 9.2% (n = 290,000); AID 2315; Vero cells, Shiga toxin protein synthesis inhibition reporter; inhibition, % at 38.7 µM; in the data active = inhibition mostly above about 28%, no sharp cut-off; inactive = mostly below about 43%
# NS1 inh: inhibitors of influenza NS1 protein function | actives 0.4% (n = 270,000) | AID 2326 | Potency, µM (top dose mostly 46.1 µM); calls by dose curve; also: actives are rising curves; nearly all actives have a fitted effect of over 50% in size
#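 Recovery from NS1-induced slow growth read by OD600 in budding yeast switched to galactose assay medium (pH 6.0, -URA) at 1:100 dilution. Compound 23 nl per well; the matching strain lacking NS1 serves as control.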
# TbPYK inhibitor: T. brucei pyruvate kinase inhibition | Q57TT1 | TbPYK enzyme, Kinase-Glo Plus ATP luminescence, 45 min | Potency, µM (titrated, usually from 76.8 µM), most hits filed as inhibitors | actives 0.12% (n = 410,000) | AID 624173; also: nearly all actives have a fitted effect of over 50% in size
#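 Enzyme and substrate buffer are dispensed first and compound is pin-transferred. ADP at 130 uM final then starts the reaction, which runs 45 min at room temperature. Detection reagent is added for 10 min before luminescence is imaged.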
# SARS PLP yeast: inhibitors of SARS-CoV papain-like protease in yeast; AID 485353; actives 0.19% (n = 330,000); S. cerevisiae expressing SARS-CoV PLpro, growth rescue; Potency, µM (top dose mostly 32.9 µM), usual class: activators; calls by dose curve; also: nearly all actives have a fitted effect of over 55% in size
# CHX counter: counter-screen hit for Shiga toxin inhibitors, cycloheximide. cell reporter, cycloheximide protein synthesis inhibition counterscreen. max response, %. actives 12% (n = 300,000); in the data active = max response mostly above about 13%, no sharp cut-off; inactive = mostly below about 14%; also: read at 38.3 µM for the half of the compounds with a filed dose
# LmPK inh: LmPK (Leishmania mexicana) enzyme inhibition; purified LmPK, Kinase-Glo ATP luminescence, 1 h; Potency, µM (doses to about 57.5 µM), usual class: inhibitors; actives 0.37% (n = 290,000); AID 1721
# Target sequence (Q27686 whole entry, looked up): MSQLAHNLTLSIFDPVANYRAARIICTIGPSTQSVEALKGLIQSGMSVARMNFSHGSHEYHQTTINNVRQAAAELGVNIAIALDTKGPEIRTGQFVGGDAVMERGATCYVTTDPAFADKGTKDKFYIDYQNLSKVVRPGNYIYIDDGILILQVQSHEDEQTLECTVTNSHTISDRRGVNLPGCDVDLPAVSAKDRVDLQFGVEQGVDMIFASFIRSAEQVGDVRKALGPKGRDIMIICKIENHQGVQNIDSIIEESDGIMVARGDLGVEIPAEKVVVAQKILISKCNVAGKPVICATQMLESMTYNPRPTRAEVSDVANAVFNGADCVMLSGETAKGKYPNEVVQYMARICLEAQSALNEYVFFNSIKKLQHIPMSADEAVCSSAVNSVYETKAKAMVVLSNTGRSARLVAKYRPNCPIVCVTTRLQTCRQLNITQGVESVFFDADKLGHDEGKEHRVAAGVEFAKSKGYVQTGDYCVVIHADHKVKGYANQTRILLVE
#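 Purified LmPK (0.1 nM) with 0.5 mM PEP and 0.1 mM ADP in imidazole buffer pH 7.2 with MgCl2/KCl, 1 h at room temperature. ATP formed was read by luciferase luminescence and normalized to no-enzyme and uninhibited controls.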
# Hits are given with their value; n = inactive; u = inconclusive; x = no result shown; [ ] = remark or other dose. Unless noted, calls follow the shape of the dose curve; as a rule, active = well fitted curve in the direction sought with a large enough effect; inconclusive = small, poorly fitted or top-dose-only effect, or another doubt; inactive = no such curve, though single readings can be large; an effect the other way counts as inactive or inconclusive.
SMILES,Shiga toxin inh,NS1 inh,TbPYK inhibitor,SARS PLP yeast,CHX counter,LmPK inh
COc1cc(/C=N/Nc2nncn2/N=C/c2ccc(O)c(OC)c2)ccc1O,48.4,x,u,n,12.8,14.1µM
CCSc1nnc(NC(=O)/C=C/c2ccco2)s1,116.7,x,n,n,30.1,n
O=S(=O)(c1cccc2ccccc12)N1CCN(c2ccc(Cl)c(Cl)c2)CC1,x,x,n,x,x,x
O=C(Cn1c(=O)c2cccn2c2ccc(F)cc21)N1CCN(c2ccccc2)CC1,x,x,n,x,x,x
COc1cccc(-c2cc(C(=O)NC3CCCC3)no2)c1,145,n,n,n,47,n
COc1ccc(NC(=O)Cn2c(=O)n(Cc3ccco3)c(=O)c3oc4ccccc4c32)cc1Cl,x,x,n,x,x,x
Cc1cc(F)ccc1Nc1nc2ccccc2n2nnnc12,x,x,n,x,x,x
CC(=O)Nc1c(Br)cc2c(c1Br)Cc1cc([N+](=O)[O-])ccc1-2,x,x,n,x,x,x
O=C(N/N=C/c1ccc2c(c1)OCO2)c1sc2cc(Cl)ccc2c1Cl,n,n,n,n,n,n
N#Cc1c(NC(=O)CSc2nnc(-c3ccccc3)o2)sc2c1CCCC2,52,n,n,n,16,n
O=C(Nc1ccc(NC(=O)c2cc3ccccc3o2)cc1)c1ccco1,n,n,n,n,n,n
CN(/N=C/c1ccc(Cl)cc1Cl)c1ncc(Cl)cc1C(F)(F)F,n,n,n,n,n,n
O=C(CCCOc1ccccc1)NNC(=O)c1ccncc1,x,x,n,n,x,x
COc1ccc(Nc2cc(C(=O)NCCCN(C)Cc3ccccc3)c3ccccc3n2)cc1OC,x,x,n,x,x,x
CCc1ccc(NC(=O)c2sc3nc4n(c(=O)c3c2C)CCC4)cc1,36,n,n,n,29,n
O=C(NCc1cccs1)c1cc(C2CC2)on1,64,n,n,n,22,n
O=C(Nc1ccc(NC(=O)c2cccs2)cc1)c1ccccc1,46,n,n,n,24,n
OCCN=C1CCCc2c1[nH]c1ccc(Br)cc21,n,n,n,n,n,n
Cc1cc(C)cc(CC2CC(=O)N(c3nc(C)cc(C)n3)C2=O)c1 (configuration not stated),51,n,n,n,27,n
C[C@@H]1c2ccccc2Cn2cc3c(c21)C(=O)c1cccc(OP(=O)(O)OCc2ccccc2)c1C3=O,x,n,x,x,x,x
O=C(/C=C/Nc1cccc(C(F)(F)F)c1)C(F)(F)F,n,n,n,n,n,n
CC(C)CCNC(=O)COc1ccc2c(c1)C(=O)CC(C)(C)O2,87,n,n,n,17,n
Cc1c(NC(=O)c2ccc(C(C)(C)C)cc2)cccc1[N+](=O)[O-],n,n,n,n,27,n
COc1cc2c(cc1OC)C(c1ccc(F)cc1)N(c1ccccc1)C(=O)C2 (configuration not stated),x,x,n,x,x,x
Cc1ccc(/C(C#N)=C\c2cn(C)c3ccccc23)cc1,25,n,x,n,19,n
SMILES,Shiga toxin inh,NS1 inh,TbPYK inhibitor,SARS PLP yeast,CHX counter,LmPK inh
C/C(=N\OC(=O)c1ccc(F)cc1)c1nccs1,n,n,n,n,47,u
CCOC(=O)Nc1ccc2c(c1)nc(CN1CCCCC1)n2C,n,n,x,n,23,n
COc1ccc(CNC(=O)COC(=O)c2ccc3c(c2)OCCO3)cc1,n,n,n,n,n,n
Cc1ccc(-c2ccc(C(=O)Nc3ccccc3)o2)c2ccccc12,67,n,n,n,36,n
COc1ccc(NC(=O)C(C)SCc2ccccc2)cc1OC (configuration not stated),n,n,n,n,n,n
O=C(Oc1cccc(Cl)c1)N1CCOCC1,n,n,n,n,n,n
O=C(c1cccs1)N1CCN(c2ccc(Cl)cc2)CC1,n,n,n,n,22,n
CN(C)CCCN(C(=O)c1cc2ccccc2oc1=O)c1nc2ccc(F)cc2s1,n,n,n,n,12.5,n
Cc1ccccc1NC(=O)C1COc2ccccc2O1 (configuration not stated),x,n,n,n,n,n
Cc1ccc(-c2cnn3c(N4CCOCC4)cc(C)nc23)cc1,107.8,n,n,n,68.0,n
CN1CCSc2ccc(C(=O)NCc3ccccc3)cc21,25,n,u,n,10,n
CN(C)c1ccc(CNc2nc(-c3ccco3)nn2S(=O)(=O)c2ccc3ccccc3c2)cc1,x,x,n,x,x,x
O=C(c1cc(Cl)ccc1O)N1CCN(S(=O)(=O)c2cccs2)CC1,x,x,n,n,x,x
O=C(CSc1nnnn1-c1ccccc1)Nc1nsc(-c2ccccc2)n1,n,n,n,n,n,n
Cc1cc(NC(=O)c2ccccc2[N+](=O)[O-])ccc1Br,133.9,x,n,n,50.5,n
CC(C)Oc1ccccc1-c1cc(C(=O)N/N=C/c2cccnc2)c2ccccc2n1,n,n,n,n,n,n
O=C(COc1ccc(Cl)cc1Cl)NC(=S)Nc1ccc(CN2CCOCC2)cc1,n,n,n,n,n,n
O=C(N/N=C/C(Br)=C/c1ccccc1)c1cnccn1,99.1,n,n,n,50.2,n
Clc1ccccc1C1CC(c2ccccc2)=Nc2ccccc2N1 (configuration not stated),92.9,n,n,n,42.8,n
O=C(Nc1ccc(Cl)c(Cl)c1)Nc1ccccc1O,91,n,n,n,57,n
CC(=O)c1sc(NC(=O)COc2ccc(Cl)cc2C)nc1C,n,n,n,n,27.8,n
COCC(C)n1c(C)cc(C(=O)CSc2ncccn2)c1C (configuration not stated),71.6,x,n,n,36.4,n
COc1ccc(-c2cccc(NC(=O)c3ccc4c(c3)OCO4)c2)nn1,x,x,n,n,x,x
O=C(COC(=O)c1n[nH]c2ccccc12)Nc1ccccc1,56.9,n,n,n,38.9,n
O=C(c1ccc2c(c1)CCCC2)N1CCN(c2nc3ccc(F)cc3s2)CC1,x,x,n,x,x,x
Cc1cccc(/C=C(\C(=O)C(=O)O)c2ccc3ccccc3n2)c1,62,x,n,n,46,n
COc1ccccc1C/C(N)=N/OC(=O)/C=C/c1ccccc1,53,x,n,n,22,n
Cc1ccc(SCCNC(=O)c2ccccc2F)cc1,n,n,n,n,13.3,n
CSCCC(NC(=O)OC(C)(C)C)C(=O)Oc1ccc2c(=O)c(-c3ccc4c(c3)OCCO4)coc2c1 (configuration not stated),83.3,n,n,n,36.3,n
